Data on 39 compounds can be found in PubChem BioAssay (NCI).

This is part of a sample that, as a whole, favours compounds with a hit. Of some 83,000 tested, about 20% had one in any assay.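 Growth was measured after 48 h exposure to one concentration of compound in 96-well plates. Values under 10 count as active.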 Values without a mark were called inactive. Calls of active or inactive are those of the source.

The test system of one assay is LOX IMVI melanoma. Description: NCI-60 one-dose screen, 48 h (100 = growth as untreated, 0 = no growth, -100 = all killed). The settings on record: 10 µM.
As to `Cc1cc(C)c(N)c(S(=O)(=O)O)c1`, the growth is 93.9%.

Turning to `CC1CCC(C(=O)O)N1` (stereo not drawn), the growth was 99.2%.

For the compound `S=c1sc2ccccc2n1CN1CCCCC1`, the growth was 84.5%.

`CCCCC/C=N/Nc1nc(C)cc(=O)[nH]1`: the growth is 94.3%.

`CCOC(=O)C(O)C(O)C(=O)OCC` (stereo not drawn): the growth is 99.8%.

As to `CC(=O)NCc1cc(C)c(C)cc1C`, the growth is 98.6%.

As to `CCN=c1cc2sc3cc(NCC)c(C)cc3nc-2cc1C`, the growth is 2.17% (active).

For `COc1cc(-c2ccc(NC(=O)NC3CC3)c(OC)c2)ccc1NC(=O)NC1CC1`, the growth is 36.8%.

Consider `O=C(NC1CCCCC1)OCc1c(COC(=O)NC2CCCCC2)c(-c2ccc(Cl)c(Cl)c2)n2c1CCC2`, for which the growth is 13.3%.

With `COC(=O)c1ccccc1Br`, the growth is 98.4%.

Consider `COS(=O)(=O)c1ccc(Br)cc1`, for which the growth was 97.2%.

For the compound `COc1cc(C(=O)NC(=S)Nc2ccc3ccccc3c2)cc(OC)c1OC`, the growth is 91%.

For the compound `CC(=O)OCC(=O)[C@@]1(O)CC[C@H]2[C@@H]3CC[C@@H]4C[C@H](O)CC[C@]4(C)[C@H]3C(=O)C[C@@]21C`, the growth is 101%.

Consider `O=C1C=C(Nc2ccc([N+](=O)[O-])cc2)c2ccccc2C1=O`, for which the growth was 9.66% (active).

Regarding `CNC(=O)c1ccccc1CC1(O)c2ccccc2Oc2ccccc21`, the growth was 57.9%.

Turning to `O=C(O)C(O)c1ccccc1` (stereo not drawn), the growth was 94.2%.

For `CCCCC1(CC)COC(CCC)OC1` (stereo not drawn), the growth is 97.3%.

Consider `CCOC(=O)c1ccc(NC(=S)P(=O)(c2ccccc2)c2ccccc2)cc1`, for which the growth is 84.8%.

`CCCCCCCCCCCCCCCCC1CC(=O)OC1=O` (stereo not drawn): the growth was 103%.

For `COc1cc2c(cc1OC)[C@H](C(=O)O)[C@@H](c1ccc(OC(C)C)c(OC)c1)N(C)C2=O`, the growth was 94.7%.

On to `CC1CC(O)CC(C)(C)C1` (stereo not drawn), for which the growth was 102%.

Take `Nc1ccc(C(=O)c2ccc(N)c(Br)c2)cc1Br`: the growth was 12.9%.

For the compound `NC(N)=Nc1cc2ccccc2c2ccccc12`, the growth is 74.9%.

As to `C[C@]12CC[C@@H]3c4ccc(OCC(=O)O)cc4CC[C@H]3[C@@H]1CCC2=O`, the growth was 86%.

As to `CNS(=O)(=O)c1ccc(Cl)c(Cl)c1`, the growth was 102%.

As to `C=CC(O)CCC` (stereo not drawn), the growth was 98.6%.

As for `O=P(O)(O)OCC(O)CO` (stereo not drawn), the growth is 97.9%.

`O=C(O)CSCSCC(=O)O`: the growth is 97.3%.

Take `CCOC(=O)CCCS(C)(=O)=O`: the growth was 98.8%.

Consider `Cc1cc(Cc2cc(C)c(N)cc2N)c(N)cc1N`, for which the growth is 87.3%.

`COCCOCCCl`: the growth is 98.5%.

On to `COc1cc2nn(-c3ccccc3N)nc2cc1OC`, for which the growth is 94.7%.

Turning to `CC1(O)CCCCC1O` (stereo not drawn), the growth was 106%.

Regarding `O=C(CCl)Nc1ccc2c(c1)C(=O)c1ccc(NC(=O)CCl)cc1C2=O`, the growth is -89.6% (active).

For the compound `C=CCNc1nnc(C)s1`, the growth is 97.8%.

On to `COc1cc(/C=N\Nc2ccccc2)ccc1OC(=O)c1ccccc1`, for which the growth was 3.86% (active).

Take `CCC(C#N)(CC)c1ccccc1`: the growth is 97.9%.

`O=C1C[C@H](c2ccccc2)[C@H](c2ccccc2)C1`: the growth is 102%.

In the case of `Cn1cnc2nc(Cl)nc(Cl)c21`, the growth is 18.1%.

The subject of a further assay is SK-MEL-28 melanoma. The description is as above. The settings on record: 10 µM.
`Cc1cc(C)c(N)c(S(=O)(=O)O)c1`: the growth is 132%.

Take `CC1CCC(C(=O)O)N1` (stereo not drawn): the growth is 95.4%.

With `S=c1sc2ccccc2n1CN1CCCCC1`, the growth is 106%.

As to `CCCCC/C=N/Nc1nc(C)cc(=O)[nH]1`, the growth was 102%.

For the compound `CCOC(=O)C(O)C(O)C(=O)OCC` (stereo not drawn), the growth was 106%.

Take `CC(=O)NCc1cc(C)c(C)cc1C`: the growth was 103%.

For the compound `CCN=c1cc2sc3cc(NCC)c(C)cc3nc-2cc1C`, the growth was 60.4%.

With `COc1cc(-c2ccc(NC(=O)NC3CC3)c(OC)c2)ccc1NC(=O)NC1CC1`, the growth is 86.7%.

On to `O=C(NC1CCCCC1)OCc1c(COC(=O)NC2CCCCC2)c(-c2ccc(Cl)c(Cl)c2)n2c1CCC2`, for which the growth is 75.6%.

On to `COC(=O)c1ccccc1Br`, for which the growth is 159%.

In the case of `COS(=O)(=O)c1ccc(Br)cc1`, the growth was 98.4%.

On to `COc1cc(C(=O)NC(=S)Nc2ccc3ccccc3c2)cc(OC)c1OC`, for which the growth was 98.1%.

Turning to `CC(=O)OCC(=O)[C@@]1(O)CC[C@H]2[C@@H]3CC[C@@H]4C[C@H](O)CC[C@]4(C)[C@H]3C(=O)C[C@@]21C`, the growth is 121%.

On to `O=C1C=C(Nc2ccc([N+](=O)[O-])cc2)c2ccccc2C1=O`, for which the growth was 50.3%.

For the compound `CNC(=O)c1ccccc1CC1(O)c2ccccc2Oc2ccccc21`, the growth is 63.8%.

Turning to `O=C(O)C(O)c1ccccc1` (stereo not drawn), the growth is 107%.

Turning to `CCCCC1(CC)COC(CCC)OC1` (stereo not drawn), the growth was 115%.

Turning to `CCOC(=O)c1ccc(NC(=S)P(=O)(c2ccccc2)c2ccccc2)cc1`, the growth was 106%.

As to `CCCCCCCCCCCCCCCCC1CC(=O)OC1=O` (stereo not drawn), the growth is 105%.

On to `COc1cc2c(cc1OC)[C@H](C(=O)O)[C@@H](c1ccc(OC(C)C)c(OC)c1)N(C)C2=O`, for which the growth is 116%.

`CC1CC(O)CC(C)(C)C1` (stereo not drawn): the growth was 112%.

Turning to `Nc1ccc(C(=O)c2ccc(N)c(Br)c2)cc1Br`, the growth is 45%.

As for `NC(N)=Nc1cc2ccccc2c2ccccc12`, the growth was 88.3%.

Consider `C[C@]12CC[C@@H]3c4ccc(OCC(=O)O)cc4CC[C@H]3[C@@H]1CCC2=O`, for which the growth is 118%.

With `CNS(=O)(=O)c1ccc(Cl)c(Cl)c1`, the growth was 119%.

Regarding `C=CC(O)CCC` (stereo not drawn), the growth was 98.3%.

Take `O=P(O)(O)OCC(O)CO` (stereo not drawn): the growth is 98.2%.

Take `O=C(O)CSCSCC(=O)O`: the growth is 97.8%.

Consider `CCOC(=O)CCCS(C)(=O)=O`, for which the growth is 104%.

On to `Cc1cc(Cc2cc(C)c(N)cc2N)c(N)cc1N`, for which the growth is 112%.

As to `COCCOCCCl`, the growth was 114%.

As for `COc1cc2nn(-c3ccccc3N)nc2cc1OC`, the growth is 109%.

On to `CC1(O)CCCCC1O` (stereo not drawn), for which the growth was 113%.

On to `O=C(CCl)Nc1ccc2c(c1)C(=O)c1ccc(NC(=O)CCl)cc1C2=O`, for which the growth is -40.6% (active).

Consider `C=CCNc1nnc(C)s1`, for which the growth is 104%.

Consider `COc1cc(/C=N\Nc2ccccc2)ccc1OC(=O)c1ccccc1`, for which the growth was 87.6%.

`CCC(C#N)(CC)c1ccccc1`: the growth is 108%.

As for `O=C1C[C@H](c2ccccc2)[C@H](c2ccccc2)C1`, the growth was 109%.

As to `Cn1cnc2nc(Cl)nc(Cl)c21`, the growth is 65.1%.
